SMILES strings stand for the structures. A number with no mark means an inactive call. Records with an inconclusive call do not appear. The source made the active and inactive calls. Unless noted, calls come from the whole dose curve; as a rule, active = well fitted curve in either direction with a large enough effect (not every such curve was filed as active); inconclusive = small, poorly fitted or top-dose-only effect, or another doubt; inactive = flat fitted curve, though single readings scatter.

This note sets out measurements from PubChem BioAssay (NCATS).

The target of assay [1] is Lysosomal acid glucosylceramidase (Homo sapiens) (UniProt P04062). Put plainly: Glucocerebrosidase-p2 (AID 348; in the data active = potency below about 10 µM; note: potency is the fitted concentration of half-maximal effect). To be noted: purified GBA, blue fluorogenic substrate, 40 min. An outline of the steps: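 Normal human glucocerebrosidase (0.2 nM) with blue fluorogenic substrate (80 uM final) in citrate/phosphate pH 5.9 with 10mM sodium taurocholate, 0.01% tween-20; 40 min RT, NaOH/glycine stop; fluorescence Ex 365/Em 440; AC50 from a titration from 0.6 nM upwards.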
Sequence of Lysosomal acid glucosylceramidase (Homo sapiens) (P04062 whole entry, looked up): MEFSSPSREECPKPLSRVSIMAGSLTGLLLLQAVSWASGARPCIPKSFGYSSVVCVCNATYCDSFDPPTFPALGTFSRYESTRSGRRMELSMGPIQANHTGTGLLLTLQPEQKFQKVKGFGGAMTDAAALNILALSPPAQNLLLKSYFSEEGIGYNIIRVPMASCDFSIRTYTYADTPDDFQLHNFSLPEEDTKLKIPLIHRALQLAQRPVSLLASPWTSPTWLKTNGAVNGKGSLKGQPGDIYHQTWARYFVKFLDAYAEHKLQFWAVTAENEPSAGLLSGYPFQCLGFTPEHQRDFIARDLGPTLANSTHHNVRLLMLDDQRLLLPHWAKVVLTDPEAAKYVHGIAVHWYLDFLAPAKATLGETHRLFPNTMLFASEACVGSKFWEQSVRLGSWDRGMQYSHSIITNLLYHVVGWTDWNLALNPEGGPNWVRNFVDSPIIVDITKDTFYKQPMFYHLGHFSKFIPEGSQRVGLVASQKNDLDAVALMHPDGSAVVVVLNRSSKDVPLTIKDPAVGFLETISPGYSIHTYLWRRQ

The nature of assay [2]: AP1 Signaling Pathway (AID 357).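 Note: ME-180 reporter cells stimulated with EGF at its EC50 level; % is set by controls: 0 for no effect and ±100 for the full control effect.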 To be noted: ME-180 AP-1-bla reporter, EGF-induced, beta-lactamase ratio, 5 h; at 7.69 µM (top of the series) unless noted. An outline of the steps: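 Titration-series screen for positive or negative modulators of EC50 EGF-induced signaling in ME-180 cells carrying an AP-1-driven beta-lactamase reporter. After 5 hours at 37 degrees Celsius, CCF4 460nm/530nm emission ratio gave %Activity; AC50 values derived.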

Assay [3] deals with Cytochrome P450 1A2 (Homo sapiens) (UniProt P05177). Put plainly: p450-cyp1a2 (AID 410; calls by dose curve; note: potency is the fitted concentration of half-maximal effect;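 for activity change, negative = inhibition: -100% = full effect of reference inhibitor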). Particulars: recombinant CYP1A2, luciferin-ME demethylation, luminescence; series mostly up to 11.4 µM. An outline of the steps: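 Luminescent demethylation readout: Luciferin-ME (100uM, equal to Km) turned over by 20nM CYP1A2 for 60 min at room temperature after NADPH regeneration addition, following 10 min compound preincubation. Normalization used 57 uM furafylline as full inhibition.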
Sequence of Cytochrome P450 1A2 (Homo sapiens) (P05177 whole entry, looked up): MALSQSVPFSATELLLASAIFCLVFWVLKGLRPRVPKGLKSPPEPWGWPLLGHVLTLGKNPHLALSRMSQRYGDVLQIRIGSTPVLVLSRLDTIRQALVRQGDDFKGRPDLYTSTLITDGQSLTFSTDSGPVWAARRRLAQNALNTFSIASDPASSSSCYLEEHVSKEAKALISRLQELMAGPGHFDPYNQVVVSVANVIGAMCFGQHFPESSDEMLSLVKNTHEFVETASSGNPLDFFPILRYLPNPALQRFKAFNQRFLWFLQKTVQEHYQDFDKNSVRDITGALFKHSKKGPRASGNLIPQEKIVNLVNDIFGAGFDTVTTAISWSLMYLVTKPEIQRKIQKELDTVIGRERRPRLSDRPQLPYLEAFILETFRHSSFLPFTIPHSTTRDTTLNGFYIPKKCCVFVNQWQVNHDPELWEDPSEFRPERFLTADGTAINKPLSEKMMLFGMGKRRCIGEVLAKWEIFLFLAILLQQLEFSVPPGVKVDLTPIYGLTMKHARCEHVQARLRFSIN

The nature of assay [4]: NFAT Signaling Pathway (AID 444).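 Note: carbachol stimulus at about its EC50 of 1 µM final; % is set by controls: 0 for no effect and ±100 for the full control effect.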 To be noted: Jurkat NFAT-bla M1, carbachol, beta-lactamase ratio, 5 h; at 7.69 µM (top of the series) unless noted. In outline:
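Read-out: CCF4 FRET ratio (460 nm/530 nm) after 1 h RT dye loading, used for %activity and AC50 from titration series. Cells: Jurkat NFAT-β-lactamase/M1 line, treated with compound plus 1 uM carbachol for 5 h, 37 °C.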

Assay [5] in a line: Stat Signaling Pathway (AID 446).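 Note: ME-180 cervical cancer cells given 40 pM IL-6 alongside compound; SIE-controlled beta-lactamase reporter measured as 460/530 nm FRET emission ratio; % is set by controls: 0 for no effect and ±100 for the full control effect.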 Particulars: ME-180 SIE beta-lactamase reporter, IL-6 stimulated, 5 h; at 7.69 µM (top of the series) unless noted. In outline: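 Overnight-plated ME-180 cells bearing a STAT Inducible Element beta-lactamase reporter; 5 h co-exposure to compound and 40 pM IL-6; values normalized to 300 pM IL-6 and 125 nM JAK inhibitor controls.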
Assay [6] concerns the target Glucocorticoid receptor (Homo sapiens) (UniProt P04150). Briefly: GR-GFP Redistribution (AID 450;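 active = compounds whose dose series gives a full or clear partial fitted curve of increased nuclear translocation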; note: potency is the fitted concentration of half-maximal effect). To be noted: U2OS GR-GFP nuclear translocation, laser cytometry, 2 h.
For assay [7] the target is unchanged. Briefly: GR-EFC Redistribution (AID 451; calls by dose curve; note: potency is the fitted concentration of half-maximal effect). Particulars: CHO-K1 GR-EFC translocation, beta-gal luminescence, 2 h. In outline: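 Translocation of GR-ED fusion to nuclear EA restores b-gal, read by luminescence after 1 h room-temperature detection. Engineered CHO-K1 biosensor cells, 1,000/well, exposed 2 h at 37 C to titrations up to 46 uM final.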
For assay [8], the target named is Mitogen-activated protein kinase 10 (Mus musculus) (UniProt Q61831). Briefly: JNK3 AlphaScreen Assay (AID 530).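 Note: kinase came from lysate of stimulated human HepG2 cells; signal reports phosphorylation of biotinylated GST-cJun 1-79 at Ser73 with 10 µM ATP; % is set by controls: 0 for no effect and ±100 for the full control effect.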 Particulars: JNK3 lysate, c-Jun phosphorylation; series mostly up to 11.4 µM. In outline: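 qHTS titrations with 15 min compound pre-incubation before adding ATP (10 uM final). Read-out: AlphaScreen of Ser73-phosphorylated biotin-GST-cJun using HepG2 lysate JNK3 activated by IL-1β and TNFα.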
(In Alpha technology, singlet oxygen from a donor bead excites a nearby acceptor bead.)

The target of assay [9] is 3',5'-cyclic-AMP phosphodiesterase 4B (Homo sapiens) (UniProt Q07343). Put plainly: qHTS Assay for Inhibitors of PDE-IV (AID 607; active = well fitted activation curve with a large enough effect in the main read-out, with a control signal flat, not every such curve was filed as active; note: % of control where 0% means no effect). Particulars: HEK293 ACTOne CNG channel cells, membrane potential fluorescence; series mostly up to 22.9 µM. An outline of the steps:
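Live HEK293 cells with a modified cyclic nucleotide-gated (CNG) channel report intracellular cAMP via membrane-potential dye fluorescence (ex 535/em 590 nm). Endogenous PDE-IV was targeted. Compounds were tested at up to 22.9 uM final; RO 20-1724 100 uM served as control.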

In assay [10] the target is Cytochrome P450 2C9 (Homo sapiens) (UniProt P11712). Put plainly: qHTS Assay for Inhibitors and Substrates of Cytochrome P450 2C9 (AID 883; active = well fitted curve in the direction sought with a large enough effect; an effect the other way counts as inactive or inconclusive; note: nearly all actives have a fitted effect of over 60% in size; note: potency is the fitted concentration of half-maximal effect). To be noted: recombinant CYP2C9, luciferin-H luminescence, 60 min; series mostly up to 11.4 µM. An outline of the steps:
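Inhibition of CYP2C9 is scored as loss of luminescence, with 57uM sulphaphenazole defining 100% inhibition. Substrate Luciferin-H is used at 100uM, equal to its KM; enzyme at 10nM in 25mM KPO4, 60 min at 37C with NADPH regeneration.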
(qHTS replaces the single test concentration by a dilution series.)

Assay [11] in a line: qHTS Assay for Identification of Small Molecule Agonists for Hypoxia Response Element Signaling Pathway (AID 914; active = well fitted activation curve with a large enough effect in the signal ratio, with a control signal flat, not every such curve was filed as active; the % refers to the signal ratio; note: % of control where 0% means no effect). Particulars: ME-180 (cervical carcinoma) HRE-bla reporter, beta-lactamase ratio, CoCl2, 17 h; activation: active compounds read high. An outline of the steps:
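qHTS titration; ME-180 HRE-bla cells; EC50 CoCl2 co-treatment, 17 h at 37 degrees Celsius; CCF4 dye, ex 405nm, em 460nm and 530nm; %Activity from ratio; AC50.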

Assay [12] addresses Cytochrome P450 3A4 (Homo sapiens) (UniProt P08684). Briefly: qHTS Assay for Inhibitors and Substrates of Cytochrome P450 3A4 (AID 884; active = well fitted curve in the direction sought with a large enough effect; an effect the other way counts as inactive or inconclusive; note: nearly all actives have a fitted effect of over 50% in size; note: potency is the fitted concentration of half-maximal effect). Particulars: recombinant CYP3A4, Luciferin-PPXE luminescence; series mostly up to 57.1 µM. An outline of the steps:
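Luminescent readout of luciferin produced by CYP3A4 (20 nM) dealkylation of Luciferin-PPXE, 25 uM (its KM). NADPH-driven reaction ran 60 min at RT after 10 min compound preincubation; data scaled to 57 uM ketoconazole as 100% inhibition.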

Assay [13] has the same target. Briefly: qHTS Assay for Activators of Cytochrome P450 3A4 (AID 885; active = well fitted curve in the direction sought with a large enough effect; an effect the other way counts as inactive or inconclusive; note: nearly all actives have a fitted effect of over 65% in size). Particulars: recombinant CYP3A4, Luciferin-PPXE luminescence, 60 min; series mostly up to 11.4 µM. In outline: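 Using 20nM recombinant human CYP3A4 in potassium phosphate (200mM), substrate Luciferin-PPXE at 25uM, luminescent luciferin detection followed a 60-min RT NADPH reaction; data scaled to 57 uM ketoconazole.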

In assay [14] the target is Cytochrome P450 2D6 (Homo sapiens) (UniProt P10635). Put plainly: qHTS Assay for Inhibitors and Substrates of Cytochrome P450 2D6 (AID 891; active = well fitted curve in the direction sought with a large enough effect; an effect the other way counts as inactive or inconclusive; note: nearly all actives have a fitted effect of over 60% in size; note: potency is the fitted concentration of half-maximal effect). To be noted: recombinant CYP2D6, luciferin-ME EGE luminescence; series mostly up to 11.4 µM. In outline: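 Luminescent read-out of luciferin formed by 5 nM human CYP2D6 demethylating 30 uM Luciferin-ME EGE (Km level) over 60 min at room temperature after NADPH regeneration addition. Data normalized to full inhibition by 1.43 uM quinidine.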
Sequence of Cytochrome P450 2D6 (Homo sapiens) (P10635 whole entry, looked up): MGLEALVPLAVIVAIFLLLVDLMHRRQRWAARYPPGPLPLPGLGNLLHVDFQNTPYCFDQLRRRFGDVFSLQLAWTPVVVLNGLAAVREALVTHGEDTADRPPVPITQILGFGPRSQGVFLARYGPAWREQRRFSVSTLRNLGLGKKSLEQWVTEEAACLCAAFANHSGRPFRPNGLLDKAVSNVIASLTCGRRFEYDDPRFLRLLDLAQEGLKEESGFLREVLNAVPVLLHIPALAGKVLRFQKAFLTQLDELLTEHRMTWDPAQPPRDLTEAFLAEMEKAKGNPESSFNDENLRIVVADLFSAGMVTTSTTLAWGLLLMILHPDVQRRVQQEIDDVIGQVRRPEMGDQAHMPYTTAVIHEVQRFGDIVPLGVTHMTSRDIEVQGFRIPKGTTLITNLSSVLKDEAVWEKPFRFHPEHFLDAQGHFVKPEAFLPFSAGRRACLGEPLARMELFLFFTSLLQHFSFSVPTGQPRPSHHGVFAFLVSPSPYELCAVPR

Assay [15] concerns the target Cytochrome P450 2C19 (Homo sapiens) (UniProt P33261). Put plainly: qHTS Assay for Inhibitors and Substrates of Cytochrome P450 2C19 (AID 899; active = well fitted curve in the direction sought with a large enough effect; an effect the other way counts as inactive or inconclusive; note: nearly all actives have a fitted effect of over 60% in size; note: potency is the fitted concentration of half-maximal effect). To be noted: recombinant CYP2C19, luciferin-H EGE luminescence; series mostly up to 11.4 µM. An outline of the steps:
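5nM enzyme + 10uM Luciferin-H EGE (=KM), 50mM KPO4; cpd pin-transferred, 10 min 37C; NADPH regen, 60 min 37C; stopped w/ luciferin detection reagent, 20 min; luminescence. Normalized to 57uM ketoconazole (AC100).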

Sequence of 3',5'-cyclic-AMP phosphodiesterase 4B (Homo sapiens) (Q07343 whole entry, looked up): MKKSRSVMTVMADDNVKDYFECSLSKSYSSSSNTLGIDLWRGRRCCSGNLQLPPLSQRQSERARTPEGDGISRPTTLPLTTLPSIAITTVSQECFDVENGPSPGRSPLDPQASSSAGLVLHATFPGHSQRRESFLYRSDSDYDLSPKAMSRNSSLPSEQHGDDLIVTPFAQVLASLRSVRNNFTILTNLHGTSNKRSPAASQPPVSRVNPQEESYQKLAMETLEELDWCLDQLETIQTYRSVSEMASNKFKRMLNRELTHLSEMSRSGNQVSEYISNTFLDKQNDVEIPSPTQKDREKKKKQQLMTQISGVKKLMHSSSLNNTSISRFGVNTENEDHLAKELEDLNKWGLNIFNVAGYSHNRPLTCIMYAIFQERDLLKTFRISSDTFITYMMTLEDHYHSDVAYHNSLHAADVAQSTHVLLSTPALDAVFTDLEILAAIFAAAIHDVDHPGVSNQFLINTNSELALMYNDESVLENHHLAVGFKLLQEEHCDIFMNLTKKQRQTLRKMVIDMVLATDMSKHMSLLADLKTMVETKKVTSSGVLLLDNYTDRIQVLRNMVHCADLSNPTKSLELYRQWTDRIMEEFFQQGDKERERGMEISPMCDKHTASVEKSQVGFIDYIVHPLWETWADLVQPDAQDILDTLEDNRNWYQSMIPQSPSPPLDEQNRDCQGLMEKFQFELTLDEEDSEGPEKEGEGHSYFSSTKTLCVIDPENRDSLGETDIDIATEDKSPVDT
Sequence of Cytochrome P450 3A4 (Homo sapiens) (P08684 whole entry, looked up): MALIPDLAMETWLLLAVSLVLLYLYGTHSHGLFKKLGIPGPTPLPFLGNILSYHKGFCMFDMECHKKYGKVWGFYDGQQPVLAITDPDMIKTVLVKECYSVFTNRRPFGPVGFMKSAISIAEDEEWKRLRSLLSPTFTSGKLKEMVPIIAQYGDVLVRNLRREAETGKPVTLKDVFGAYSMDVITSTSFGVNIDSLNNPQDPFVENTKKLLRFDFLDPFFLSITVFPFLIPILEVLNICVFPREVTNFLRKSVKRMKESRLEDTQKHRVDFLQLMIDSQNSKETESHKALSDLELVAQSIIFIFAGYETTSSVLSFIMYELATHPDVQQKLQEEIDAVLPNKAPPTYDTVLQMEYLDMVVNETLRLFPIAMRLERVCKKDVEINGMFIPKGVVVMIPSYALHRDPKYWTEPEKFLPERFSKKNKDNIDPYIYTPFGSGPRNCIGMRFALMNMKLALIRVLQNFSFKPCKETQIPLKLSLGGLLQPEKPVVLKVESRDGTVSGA
Sequence of Cytochrome P450 2C19 (Homo sapiens) (P33261 whole entry, looked up): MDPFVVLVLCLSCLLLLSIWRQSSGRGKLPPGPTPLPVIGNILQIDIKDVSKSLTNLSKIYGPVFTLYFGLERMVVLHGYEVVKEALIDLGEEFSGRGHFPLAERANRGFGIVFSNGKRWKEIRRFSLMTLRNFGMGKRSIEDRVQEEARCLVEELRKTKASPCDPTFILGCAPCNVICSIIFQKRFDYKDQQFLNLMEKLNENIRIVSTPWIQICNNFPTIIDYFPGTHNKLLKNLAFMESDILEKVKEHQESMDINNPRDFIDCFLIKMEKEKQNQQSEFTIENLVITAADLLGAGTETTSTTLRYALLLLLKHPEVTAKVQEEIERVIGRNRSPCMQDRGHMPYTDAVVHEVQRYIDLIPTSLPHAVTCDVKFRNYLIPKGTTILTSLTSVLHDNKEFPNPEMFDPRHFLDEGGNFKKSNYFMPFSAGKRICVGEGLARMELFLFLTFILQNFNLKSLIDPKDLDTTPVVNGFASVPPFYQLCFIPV
Sequence of Glucocorticoid receptor (Homo sapiens) (P04150 whole entry, looked up, the tested form may be a part): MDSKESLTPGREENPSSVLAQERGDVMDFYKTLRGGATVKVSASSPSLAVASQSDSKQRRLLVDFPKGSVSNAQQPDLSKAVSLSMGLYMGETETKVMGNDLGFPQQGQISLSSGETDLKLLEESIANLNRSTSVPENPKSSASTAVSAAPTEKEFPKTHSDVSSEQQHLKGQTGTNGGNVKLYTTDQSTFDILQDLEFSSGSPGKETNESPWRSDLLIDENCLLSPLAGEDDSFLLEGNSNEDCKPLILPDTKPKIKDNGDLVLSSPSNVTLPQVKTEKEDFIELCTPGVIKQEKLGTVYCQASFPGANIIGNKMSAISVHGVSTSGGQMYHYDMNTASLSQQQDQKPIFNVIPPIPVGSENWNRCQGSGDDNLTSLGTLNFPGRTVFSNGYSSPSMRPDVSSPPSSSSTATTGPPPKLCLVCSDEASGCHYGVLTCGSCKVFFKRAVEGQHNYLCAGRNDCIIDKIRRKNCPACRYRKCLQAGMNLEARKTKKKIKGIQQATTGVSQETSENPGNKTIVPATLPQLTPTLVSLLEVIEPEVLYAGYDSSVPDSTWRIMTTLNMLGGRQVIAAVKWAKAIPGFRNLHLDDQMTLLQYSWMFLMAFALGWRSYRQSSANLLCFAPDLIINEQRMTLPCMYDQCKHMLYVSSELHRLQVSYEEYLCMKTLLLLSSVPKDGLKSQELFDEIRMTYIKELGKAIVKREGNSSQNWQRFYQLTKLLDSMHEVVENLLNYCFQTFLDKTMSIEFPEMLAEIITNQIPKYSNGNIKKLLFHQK
Sequence of Cytochrome P450 2C9 (Homo sapiens) (P11712 whole entry, looked up): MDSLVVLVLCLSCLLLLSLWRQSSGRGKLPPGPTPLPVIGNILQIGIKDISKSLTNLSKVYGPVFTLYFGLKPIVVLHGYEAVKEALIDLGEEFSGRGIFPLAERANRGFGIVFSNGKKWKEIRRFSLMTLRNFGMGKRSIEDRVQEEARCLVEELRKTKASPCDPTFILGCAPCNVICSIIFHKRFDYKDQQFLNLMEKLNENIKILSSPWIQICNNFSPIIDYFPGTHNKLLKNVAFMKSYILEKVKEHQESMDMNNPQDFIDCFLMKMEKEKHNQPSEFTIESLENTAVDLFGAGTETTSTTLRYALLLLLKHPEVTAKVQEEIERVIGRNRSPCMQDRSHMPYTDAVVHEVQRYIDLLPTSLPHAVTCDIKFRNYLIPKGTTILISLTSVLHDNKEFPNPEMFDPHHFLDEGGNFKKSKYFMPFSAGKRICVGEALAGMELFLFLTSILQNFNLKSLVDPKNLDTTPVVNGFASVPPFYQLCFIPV

Regarding `N#C/C(=C\Nc1ccccn1)C(=O)c1ccco1`, the Potency was more than 11.4 µM in [1], more than 46 µM in [6], more than 9.22 µM in [7] and 3.16 µM (active) in [10]. In addition, the values for the activity change, negative = inhibition in [2] and in assay [4] were 2.96% and 2.59%, respectively. Further, the Potency result in assay [3], in [8] and in assay [9] was “inactive” in each case. Also, the activity, negative = inhibition in assay [5] is 3.37%. Moreover, the activation in [11] is -12.2%.
As to `CC1=C/C(=C(/c2ccc(O)c(C)c2)c2ccccc2C(=O)O)C=CC1=O`, the Potency is more than 11.4 µM in [1]; 3.16 µM (active) in assay [3]; more than 46 µM in [6]; more than 9.22 µM in assay [7]; 1.58 µM (active) in [12]; 1.58 µM (active) in [14]. Further, the Potency in assay [15] was 0.0032 µM (active). In addition, the activity change, negative = inhibition in assay [2] was 12.7%; in [4], -5.21%. Moreover, the activity, negative = inhibition in assay [5] was 4.74%. Further, the Potency result in assay [8], in assay [9] and in assay [13] was “inactive” throughout.
Regarding `O[C@@H](C1=C/C(=C\c2ccncc2)c2ccccc21)c1ccncc1`, the Potency in assay [1] was more than 11.4 µM; in assay [3] it was 0.1 µM (active); in assay [6], more than 46 µM; in assay [7], more than 9.22 µM; in assay [12], 0.794 µM (active); in assay [15] it was 0.158 µM (active). The values for the activity change, negative = inhibition in assay [2] and in assay [4] were 6.34% and -26.9%, respectively. The activity, negative = inhibition in assay [5] was -15.9%. Also, the Potency result in [8], in assay [9] and in [13] was “inactive” throughout.
`N=C(N)SCCN1CCCCC1`: the Potency is more than 11.4 µM in [1], more than 46 µM in assay [6] and more than 9.22 µM in assay [7]. Further, the results for the activity change, negative = inhibition in assay [2], in [4] and in assay [12] were 10.8%, 0.176% and -31.7% [at 11.4 µM], respectively. Besides, the Potency entry in assay [3], in assay [8], in [9], in assay [14] and in assay [15] was “inactive” each time. The activity, negative = inhibition in assay [5] is -0.606%.
For `C(=N/Nc1nnc2c(n1)[nH]c1ccccc12)/c1cccnc1`, the Potency in [1] is more than 11.4 µM; in assay [3] it was 0.631 µM (active); in assay [6] it was more than 46 µM; in [7], more than 9.22 µM; in assay [12], 3.98 µM (active). In addition, the values for the activity change, negative = inhibition in assay [2] and in [4] were -0.49% and 1.85%, respectively. Also, in assay [5], the activity, negative = inhibition is -7.13%. In addition, the Potency result in [8], in assay [9] and in assay [13] was “inactive” throughout.
In the case of `CC(C)[C@@H]1OC(=O)C=CC=CC=CC=CC=CC[C@@H](O)[C@H](C)[C@@H](O)C[C@H](O)C[C@H](O)C[C@H](O)C[C@H](O)C[C@H](O)C[C@H](O)C=C[C@@H]1C`, the Potency in assay [1] is more than 11.4 µM; in assay [6] it was more than 46 µM; in [7], more than 9.22 µM. The activity change, negative = inhibition in assay [2] is 1.06%; in [3] it was -2.1% [at 2.29 µM]; in assay [4], 9.95%. The activity, negative = inhibition in [5] was 8%. For the same compound, the Potency result in [8], in [9], in [10] and in assay [15] was “inactive” each time.
Take `Cc1ccc(S(=O)(=O)Nc2cc(=O)[nH]c3c2CCC3)cc1`: the Potency in [1] is more than 11.4 µM; in assay [3] it was 3.98 µM (active); in [6], more than 46 µM; in assay [7] it was more than 9.22 µM; in assay [12] it was 3.16 µM (active); in assay [15], 0.631 µM (active). Further, the activity change, negative = inhibition in assay [2] was 6.25%; in assay [4], 9.14%. In addition, the activity, negative = inhibition in [5] was -3.68%. In addition, the Potency entry in assay [8], in assay [9] and in assay [13] was “inactive” throughout. The activation in assay [11] was 2.61%.
As for `Nc1nc(SCc2ccccc2[N+](=O)[O-])c2[nH]cnc2n1`, the Potency is more than 11.4 µM in assay [1]; 5.01 µM (active) in assay [3]; more than 46 µM in [6]; more than 9.22 µM in [7]; 3.16 µM (active) in assay [12]. Also, the results for the activity change, negative = inhibition in [2] and in assay [4] were -3.57% and 14.4%, respectively. The activity, negative = inhibition in [5] is -8.39%. Moreover, the Potency result in assay [8], in assay [9] and in assay [13] was “inactive” each time.
